# According to PubChem BioAssay (NCI):
# About 83,000 compounds went through this panel and 20% of them were active in at least one assay; those are over-represented in the sample as a whole.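 48-hour exposure, single concentration, 96-well plates; percent growth endpoint where 0 means no net growth. Active: below 10.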 A number with no mark means an inactive call. The source made the active and inactive calls.
# Key:
# Test in all cases: NCI-60 one-dose screen, 48 h (100 = growth as untreated, 0 = no growth, -100 = all killed)
# Settings in all cases: 10 µM unless noted
# [1] = system: DU-145 prostate
# [2] = system: K-562 leukemia
# [3] = system: MALME-3M melanoma
# [4] = system: MDA-MB-231 breast
# [5] = system: RXF 393 renal
# [6] = system: SF-268 CNS
# [7] = system: SF-295 CNS
# [8] = system: SF-539 CNS
# [9] = system: UACC-257 melanoma
# [10] = system: HCT-15 colon
# [11] = system: HT29 colon
# [12] = system: SNB-75 CNS
# [13] = system: SNB-19 CNS
# [14] = system: U251 CNS
# [15] = system: PC-3 prostate
# [16] = system: SK-MEL-5 melanoma
# [17] = system: UACC-62 melanoma
# [18] = system: LOX IMVI melanoma
# [19] = system: SK-MEL-28 melanoma
# [20] = system: M14 melanoma
SMILES,growth [1],growth [2],growth [3],growth [4],growth [5],growth [6],growth [7],growth [8],growth [9],growth [10],growth [11],growth [12],growth [13],growth [14],growth [15],growth [16],growth [17],growth [18],growth [19],growth [20]
O=S(=O)(NCCNc1nccc(-n2cnc3ccccc32)n1)c1ccc(Cl)cc1,104%,97.6%,99.5%,90.6%,117%,92.3%,96.7%,91.2%,103%,96.6%,103%,79.4%,97.7%,102%,103%,99.4%,86.4%,93.5%,101%,
C#Cc1nc(C(C)=O)cs1,109%,90.6%,105%,103%,95.6%,105%,106%,99.1%,107%,99.4%,110%,85.5%,102%,102%,98.4%,104%,94.3%,94.7%,106%,
NS(=O)(=O)c1ccc(-n2cc(CN3CCCCC3)nn2)cc1,108%,94.9%,105%,105%,106%,102%,102%,102%,101%,107%,96.7%,92.8%,102%,104%,98.9%,99.6%,97.4%,,109%,
O=C1[C@H]2Cc3c([nH]c4ccccc34)[C@@H](c3c(Cl)cccc3Cl)N2C(=O)CN1C1CCN(CC2CCCCC2)CC1,48.9%,9.76% (active),85.5%,75%,,84.4%,105%,95.4%,110%,29.5%,20.5%,100%,94.6%,89.1%,63.5%,83.7%,94.3%,-59.9% (active),99.3%,
COc1cc(Cn2cc3c(c2)-c2onc(CN4CCCC4)c2CC3)cc(OC)c1OC,75.6%,59.9%,66.5%,91.3%,,91.4%,85.8%,92.7%,97.1%,94.7%,105%,104%,90.6%,96.8%,92.5%,79.8%,81.2%,97.6%,95.2%,
C=C(C=O)[C@@H]1CC[C@]2(C)[C@H](CC=C3[C@H]4[C@@H](C)[C@H](C)CC[C@]4(C(=O)OC)CC[C@]32C)[C@@]1(C)CCC#N,16.7%,8.57% (active),-63.6% (active),-21.9% (active),,20%,7.53% (active),-61.4% (active),-20.3% (active),-55% (active),-37.4% (active),67.6%,25.2%,5.57% (active),9.4% (active),-98% (active),-31.9% (active),-86.1% (active),-39.4% (active),
C=C(C=O)[C@@H]1CC[C@]2(C)[C@H](C(=O)C=C3[C@H]4C[C@](C)(C(=O)OC)CC[C@]4(C)CC[C@]32C)[C@@]1(C)CCC#N,6.32% (active),5.75% (active),-49.8% (active),-19% (active),,32%,28.4%,-29.1% (active),-13.6% (active),-45.3% (active),-5.25% (active),66.1%,30.7%,2.98% (active),11.2%,-88% (active),-19% (active),-83.2% (active),-38.3% (active),
Cc1cccc(/C=C/C(=O)Nc2ncc(Cc3cccc(C)c3)s2)c1,8.51% (active),11.9%,33.6%,38.8%,,48.2%,-1.79% (active),4.05% (active),38.3%,17.5%,2.82% (active),8.11% (active),47.2%,22.1%,13%,-19% (active),14.8%,23.3%,49.8%,0.505% (active)
COc1cccc(/C=C(/C)c2ccc3cccc(OC)c3[o+]2)c1O,107%,97.2%,105%,89.8%,,95.3%,101%,103%,110%,98%,114%,92.4%,95.6%,108%,87.3%,102%,80.3%,127%,98.9%,
O=C1[C@@H]2Cc3c([nH]c4ccccc34)[C@H](c3c(Cl)cccc3Cl)N2C(=O)CN1C1CCN(CC2CCCCC2)CC1,34.4%,1.73% (active),80.6%,50%,,75.2%,105%,68.8%,91.4%,7% (active),5.63% (active),103%,71.5%,42.8%,20.6%,50.4%,79.5%,-81.1% (active),93.9%,
CS(=O)(=O)Nc1cc(-c2ccc3ncc(C#N)c(NCc4ccccc4O)c3c2)cnc1Cl,19.2%,22.3%,-37.2% (active),6.73% (active),,6.44% (active),-14.4% (active),-14.5% (active),6.3% (active),8.71% (active),15.5%,32.3%,11.9%,13.6%,9.68% (active),-90.3% (active),-25.3% (active),-34.5% (active),5.12% (active),
CC1(C)CC[C@]2(CN)CC[C@]3(C)C(=CC[C@@H]4[C@@]5(C)CCCNC(C)(C)[C@@H]5CC[C@]43C)[C@H]2C1,109%,3.16% (active),102%,106%,,98.6%,104%,99.7%,117%,71.7%,40.7%,99.1%,101%,89.4%,87.6%,98.8%,105%,81.9%,103%,
CCOC(=O)C(=O)/C(=C\c1ccc(Cl)cc1)C(=O)N1C(=S)NC(=O)C1CC(C)C (stereo not drawn),85.2%,102%,99.8%,90.8%,,100%,99.9%,103%,105%,92.8%,108%,101%,99.1%,101%,93.6%,92.8%,91.5%,112%,95.1%,
CC(C)C[C@@H]1N[C@@]2(C(=O)Nc3ccccc32)[C@@H](c2ccc(F)cc2)[C@@H]1C(=O)c1ccc(O)cc1,102%,89.7%,84.3%,82.4%,,88.7%,100%,93.3%,112%,93%,105%,96.8%,95.1%,97.1%,63.6%,93.5%,69%,92.4%,103%,
COc1ccc(/C=C(/C)c2ccc3ccc(OC)cc3[o+]2)c(O)c1,86.1%,31.9%,85.2%,72.7%,,88.1%,94.2%,96.1%,89.7%,22.5%,44.7%,85.6%,82.4%,84.6%,41.7%,61.6%,50.9%,-15.8% (active),96%,
